From PubChem
mHTT CaM bind: disrupts binding of mutant huntingtin to calmodulin; AlphaScreen His-mHTT/GST-CaM binding, luminescence; actives 3.6% (n = 190,000); AID 1671202; inhibition, % at 15 µM; P42858;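 further: 0% = both proteins with DMSO and 100% = one protein alone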
Pf apPOL block: Pf-apPOL DNA polymerase inhibition; Recombinant Pf-apPOL, molecular beacon fluorescence, 1.5 h; inhibition, % at 10 µM; actives 0.25% (n = 210,000); AID 1794808
Numbers without * were called inactive; i = inactive; . = no result shown. The list is not random: actives were taken first. Their share in the collection is about 3.5%. No stated cut-off is given here; in the data, active means inhibition above about 50%; inactive means the rest.

SMILES | mHTT CaM bind | Pf apPOL block
CC(=O)N1/C(=C/c2ccc(N(C)C)cc2)C(=O)c2ccccc21 | 84.0* | -1.2
CCOC1CCN(C(=O)NC(C)C)CC1 | -1.9 | -1.3
Cc1ccc(N2CCN(C(=O)CC(C)(C)C)C(C)C2=O)cc1C (stereo not drawn) | -4.5 | -3.9
CCN(CCCNC(=O)c1cn(C)c(=O)c2c1c1ccccc1n2C)c1cccc(C)c1 | -1.0 | -1.8
CN1CCc2c(-c3cccs3)[nH]c(=S)c(C#N)c2C1 | 39.4 | .
COc1cccc(NC2=C(n3nnc4ccccc43)C(=O)c3ccccc3C2=O)c1 | 8.0 | -0.6
O=S(=O)(c1ccc2c(c1)CCC2)N1CCCn2nc(-c3cccnc3)cc2C1 | 0.5 | -2.3
COc1cc(C(=O)N2CCN(Cc3ccc(SC)cc3)CC2)cc(OC)c1OC | 8.8 | -3.4
O=C(Cc1ccc(F)cc1)N1CCCC1 | -1.5 | -1.7
Cc1cc(C)n2nc(S(=O)(=O)Nc3ccccc3Cl)nc2n1 | -3.0 | -3.1
COc1ccccc1CNC(=O)c1ccc2c(c1)NC(=O)C(N1CCCCC1)S2 (stereo not drawn) | 25.0 | -15.5
COc1ccc(CC(=O)N2CCN(c3cccc(Cl)c3)CC2)cc1 | -9.6 | -4.9
CCCC(=O)NC(c1ccc(Cl)cc1Cl)c1cc([N+](=O)[O-])c2cccnc2c1O (stereo not drawn) | 99.0* | -2.9
CCCc1c(C)nc2c(C(=O)NCc3ccc(C)cc3)c[nH]n2c1=O | 21.0 | 9.7
Cc1cccc(NC(=O)N2CCn3cccc3C2C(C)C)c1 (stereo not drawn) | 4.0 | -9.5
Cc1cccc(C(=O)N2CCc3c(c(C(=O)NCc4ccc(F)cc4)nn3C)C2)c1 | 73.0* | -10.3
O=C(Nc1nnc(C2CC(=O)N(c3ccccc3)C2)o1)c1ccccn1 (stereo not drawn) | 100.1* | -212.7
Cc1ccc2c(c1)-c1c(ssc1=S)C(C)(C)N2C | 92.6* | .
COC(=O)C1OC(O)C(O)C(O)C1O (stereo not drawn) | . | 96.5*
CC(=O)Nc1ccc(-c2nc3cc(NC(C)=O)c(Cl)cc3[nH]2)cc1 | 10.5 | 3.4
Cc1cc([N+](=O)[O-])ccc1-c1ccc(/C=C2/NC(=O)NC2=O)o1 | 54.0* | -3.6
CCN(CC)CC(O)COCC12CC3CC(CC(C3)C1)C2 (stereo not drawn) | -1.9 | -0.6
O=C(ON1C(=O)C2C3C=CC(O3)C2C1=O)c1cccnc1Oc1ccccc1 (stereo not drawn) | . | 77.2*
CC(=O)N1CC=C2C(C#N)=C(N)C(C#N)(C#N)C(c3cccc(Cl)c3)C2C1 (stereo not drawn) | 20.0 | -7.5
Cc1ccc(N(CC(O)CN2C(=O)NC(C)(C)C2=O)S(=O)(=O)c2ccc([N+](=O)[O-])cc2)cc1 (stereo not drawn) | 61.0* | -3.1
SMILES | mHTT CaM bind | Pf apPOL block
CC1=NN(c2cccc(Cl)c2)C(=O)/C1=C/c1ccc(Br)c([N+](=O)[O-])c1 | 81.0* | -2.7
O=C1Nc2ccccc2C12Oc1ccccc1C1CC(c3ccc(Cl)cc3)=NN12 (stereo not drawn) | 100.0* | -3.9
CCOc1ccc(C(=O)N2CCN(c3ccc([N+](=O)[O-])cc3Cl)CC2)cc1Br | 17.6 | -2.8
CC(=O)N1CCN(c2ccc(NC(=O)COc3ccc(Cl)cc3Cl)cc2)CC1 | 50.4* | -16.1
CCCCC[C@H](C)N1C[C@H](COCc2ccccc2)Oc2cc(N3CCC[C@@H]3COC)ccc2S1(=O)=O | -9.1 | -3.6
CC(=O)c1c(C(C)=O)c(C)n(Cc2ccc(Cl)cc2)c1C | 52.7* | -10.7
CCn1c(CCNC(=O)c2ccccc2)nc2c(C)cccc2c1=O | 24.4 | -5.8
COc1ccc(NC(=O)N2CCc3cn(CC(C)C)c4cccc(c34)C2)cc1 | 9.2 | 0.9
Cc1ccc(-n2nc3c(c2NC(=O)c2cccc([N+](=O)[O-])c2)CSC3)c(C)c1 | 0.0 | -5.1
CC(C)C(=O)N1CCCC(c2ccnc(Nc3cccc(F)c3)n2)C1 (stereo not drawn) | 11.0 | -6.0
O=C(c1ccccc1)c1cc(Cl)cc2c1NC(C(=O)O)C1CC=CC21 (stereo not drawn) | 5.7 | -1.1
O=C(NCc1cccc(F)c1)c1cc2n(n1)CCCN(Cc1ccc(F)cc1)C2=O | -2.6 | 2.2
Nc1c(Cl)cc(Cl)cc1[N+](=O)[O-] | 2.4 | -3.8
Cc1cc(N2CCN(C)CC2)nc2ccc(NC(=O)/C=C/c3ccccc3Cl)cc12 | 93.0* | 3.6
Cc1sc2cc(C(=O)N3CCC(C)CC3)[nH]c2c1CN1CCOCC1 | 68.7* | -7.0
O=C(Nc1cnc(N2CCCC2)nc1)C1CCCCC1 | -2.8 | -2.3
S=c1[nH]nc(-c2ccncc2)n1/N=C/C=C/c1ccco1 | i | .
COc1ccc(Br)cc1/C=C/c1ccc2cccc(O)c2n1 | 45.0 | -5.4
